High-throughput results (PubChem BioAssay)
Only some compounds are listed: those with a hit (about 3.4% of all), similar ones and a draw of the others.
Sm TGR inh = S. mansoni TGR enzyme inhibition. Q962Y6. AID 485364. Potency, µM (titrated, usually from 114 µM), usual class: inhibitors. 3% of 360,000 active. purified TGR, DTNB reduction, TNB absorbance 405 nm; further: nearly all actives have a fitted effect of over 60% in size
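First, TGR (20 nM dispensed) and NADPH were mixed with compound. Second, a 15 min room-temperature incubation followed. Third, further NADPH and then DTNB were added to start the reaction. Finally, TNB absorbance was monitored kinetically.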
RE007 growth inh = less growth of the S. pombe RE007 Vpr strain; S. pombe RE007 Vpr strain, BacTiter-Glo ATP luminescence, 24 h; Potency, µM (titrated, usually from 92.2 µM), most hits filed as inhibitors; 0.21% of 360,000 active; AID 651644; active means well fitted falling curve with a large enough effect; inconclusive means small, poorly fitted or top-dose-only effect; inactive means no such curve, though single readings can be large or run the other way; further: nearly all actives have a fitted effect of over 50% in size
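Fission yeast strain RE007, carrying one chromosomally integrated HIV-1 vpr copy, was seeded at OD 0.01 in PMG+AL medium with 23 nL pinned compound. After 24 h at 30 °C and 99% humidity, viability was read by BacTiter-Glo luminescence.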
FBPA Giardia inh = inhibitors of Giardia lamblia fructose-1,6-bisphosphate aldolase; A8B2U2; 0.71% of 290,000 active; Potency, µM (doses to about 59.6 µM), actives largely listed as inhibitors; purified Giardia FBPA; AID 2451; further: nearly all actives have a fitted effect of over 55% in size
Target sequence (A8B2U2 whole entry, looked up): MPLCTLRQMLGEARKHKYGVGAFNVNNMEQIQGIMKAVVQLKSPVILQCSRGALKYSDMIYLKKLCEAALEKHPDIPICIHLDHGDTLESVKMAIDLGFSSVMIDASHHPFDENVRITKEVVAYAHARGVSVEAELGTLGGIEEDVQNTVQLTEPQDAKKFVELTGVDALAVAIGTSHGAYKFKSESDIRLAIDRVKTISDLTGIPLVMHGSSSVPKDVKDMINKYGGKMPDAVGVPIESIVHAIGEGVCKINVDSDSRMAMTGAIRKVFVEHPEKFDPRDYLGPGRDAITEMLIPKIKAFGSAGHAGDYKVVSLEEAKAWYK
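Giardia FBPA (40 nM reagent) was preincubated 10 min at RT with compound (up to 57.5 uM final), then substrate plus GAPDH/TPI/NAD/arsenate coupling system with diaphorase/resazurin was added; resorufin fluorescence (525/598 nm) was read after 20 min.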
AmpC inh no detg = inhibitors of E. coli AmpC beta-lactamase without detergent; 0.52% of 330,000 active; AID 485341; AmpC nitrocefin hydrolysis, absorbance 480 nm, 0.0001% Triton; P00811; Potency, µM (top dose mostly 57.1 µM), usual class: inhibitors; further: nearly all actives have a fitted effect of over 20% in size
Target sequence (P00811 whole entry, looked up): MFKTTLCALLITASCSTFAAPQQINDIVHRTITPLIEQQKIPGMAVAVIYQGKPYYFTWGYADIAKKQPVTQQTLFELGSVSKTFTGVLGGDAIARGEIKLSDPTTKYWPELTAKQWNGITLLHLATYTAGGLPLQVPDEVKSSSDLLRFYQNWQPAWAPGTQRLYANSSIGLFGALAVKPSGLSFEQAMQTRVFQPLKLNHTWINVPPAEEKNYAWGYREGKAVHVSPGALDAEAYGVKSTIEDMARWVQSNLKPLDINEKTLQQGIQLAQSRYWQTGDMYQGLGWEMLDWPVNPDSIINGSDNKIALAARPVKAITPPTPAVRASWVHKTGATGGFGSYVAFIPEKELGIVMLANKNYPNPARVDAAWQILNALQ
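AmpC (5.3 nM in the dispensed reagent) in 20 mM phosphate pH 7.0 with 0.01% (detergent screen) or 0.0001% Triton X-100 was preincubated with compounds for 15 min at room temperature. Nitrocefin was then added from an 800 uM solution, and hydrolysis was followed at 480 nm.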
AmpC detergent = blocks E. coli AmpC beta-lactamase in detergent assay. AmpC hydrolysis of nitrocefin, absorbance 480 nm, 0.01% Triton. Potency, µM (series often up to 114 µM), actives largely listed as inhibitors. 0.041% of 370,000 active; further: nearly all actives have a fitted effect of over 25% in size
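20 mM phosphate pH 7.0 + 0.01% (detergent screen) or 0.0001% Triton X-100; 5.3 nM AmpC reagent; cpd preinc 15 min RT; nitrocefin (800 uM stock) to start; A480 q20 s × 4 min; Activity was normalised to no-enzyme and no-compound control wells.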
Large screens that a line does not name were inactive. Unless noted, the call rests on the fitted dose curve; in most records, active means well fitted curve in the direction sought with a large enough effect; inconclusive means small, poorly fitted or top-dose-only effect, or another doubt; inactive means no such curve, though single readings can be large; an effect the other way counts as inactive or inconclusive.

Cc1cc(Cl)n2c(nc3ccccc32)c1C#N	Sm TGR inh 3.16µM, RE007 growth inh inconclusive
CCC(OC(=O)c1cccs1)C(=O)NCc1ccco1 (stereo not given)	Sm TGR inh 56.2µM
Cc1ccc(-c2nc(CSCC(=O)N3CCN(C(=O)c4ccco4)CC3)c(C)o2)cc1	Sm TGR inh 40µM
COc1ccc(-c2nc(CN3CCN(C(=O)c4ccco4)CC3)c(C)o2)c(F)c1	Sm TGR inh 50µM
CCCCNC(=S)Nc1ccc2cn[nH]c2c1	none
O=C(c1ccc(Br)cc1)C(CN1CCOCC1)c1ccccc1 (stereo not given)	Sm TGR inh 3.5µM, RE007 growth inh inconclusive
COc1ccc(-c2nc(CN3CCN(C(=O)c4ccco4)CC3)c(C)o2)cc1OC	Sm TGR inh 28µM
CN(CC(=O)Nc1ccc(N2CCOCC2)cc1)CC(=O)Nc1ccc(N2CCOCC2)cc1	none
CCCCOc1cccc(C(=O)NC(=S)Nc2cccnc2)c1	AmpC detergent inconclusive (no result: RE007 growth inh)
CNC(=S)Nc1cccc(C(=O)OC)c1	Sm TGR inh 31.6µM
O=C(NCc1ccc(F)cc1)C1CC(=O)N(C2CCCCCCC2)C1 (stereo not given)	none
S=C(S)N1CCCC1	FBPA Giardia inh 13µM, AmpC detergent inconclusive
O=C(COC(=O)c1cc([N+](=O)[O-])ccc1NCCO)Nc1ccc2c(c1)OCO2	none (no result: Sm TGR inh)
O=C(c1ccc(OCC2CCCO2)cc1)N1CCN(S(=O)(=O)c2cccc(F)c2)CC1 (stereo not given)	AmpC detergent inconclusive (no result: FBPA Giardia inh)
Cc1ccc(-c2nc(CSCC(=O)N3CCOCC3)c(C)o2)cc1	none
Cc1cccc(N2C(=O)NC(=O)/C(=C\c3cnc(-c4ccccc4)nc3)C2=O)c1	Sm TGR inh 5µM, AmpC detergent inconclusive
Cc1ccc2[nH]c3c(c2c1)CCCC3NCCO (stereo not given)	FBPA Giardia inh inconclusive
COc1ccc(S(=O)(=O)NCC(c2ccco2)S(=O)(=O)c2cccs2)cc1C (stereo not given)	Sm TGR inh 0.1µM (no result: RE007 growth inh, FBPA Giardia inh, AmpC inh no detg)
COc1ccc(/C=N/NC(=O)c2ccc(-c3ccccc3)cc2)cc1O	AmpC inh no detg 35.5µM
CCC(C)(C)n1nnnc1C(c1ccc(C)cc1)N1CCC(C)CC1 (stereo not given)	AmpC detergent inconclusive
CCN1c2ccccc2NC2C1C(C(C)=O)C(=O)N2c1ccc(Cl)cc1 (stereo not given)	FBPA Giardia inh inconclusive
C[C@@H]1CCC[C@@]2(O[C@H](CCO)C[C@H](O)[C@H]2O)O1	none (no result: Sm TGR inh, FBPA Giardia inh, AmpC inh no detg, AmpC detergent)
Oc1ccc(N=C/C=C/c2cccc(Br)c2)cc1-c1nc2ccccc2s1	Sm TGR inh 40µM, FBPA Giardia inh inconclusive, AmpC detergent inconclusive
O=C(COC(=O)CNC(=O)c1ccc(Cl)cc1Cl)Nc1cccc(S(=O)(=O)N2CCCC2)c1	Sm TGR inh 50µM (no result: FBPA Giardia inh)
Cn1c(SCC(=O)N/N=C/c2cccs2)nc2ccccc21	none
O=C(CCn1c(=O)oc2ccccc21)N(Cc1ccccc1)c1ccccc1	none
CCN(CC)C(=O)C1CCCN(c2ccc([N+](=O)[O-])cc2/C=N/NC(=O)c2cccc(Br)c2)C1 (stereo not given)	none
COc1ccc(S(=O)(=O)N2CCN(Cc3cccc([N+](=O)[O-])c3)CC2)cc1	none (no result: Sm TGR inh, FBPA Giardia inh, AmpC inh no detg, AmpC detergent)
CN(CC(=O)Nc1ccc(N2CCOCC2)cc1)C(=O)CCNC(=O)c1ccccc1Cl	none (no result: FBPA Giardia inh)
Cc1c(C)c2cc(Cl)c(OCC(=O)NCCCN3CCCC3=O)cc2oc1=O	none (no result: Sm TGR inh, FBPA Giardia inh, AmpC inh no detg, AmpC detergent)
Cc1ccc(C2NC(=O)NC3=C2CCc2ccccc23)cc1 (stereo not given)	Sm TGR inh 40µM, AmpC detergent inconclusive
COc1ccc2oc(=O)c(C(=O)NCCc3ccc(OC)c(OC)c3)cc2c1	none
COc1ccc(OC)c(NC(=O)c2c(NCc3cccs3)sc3c2CCCC3)c1	none (no result: RE007 growth inh, FBPA Giardia inh, AmpC inh no detg)
NC(=O)OCC(O)COc1ccc(Cl)cc1 (stereo not given)	none (no result: FBPA Giardia inh)
COCC(=O)Nc1nc2n(n1)C(c1ccc(Cl)cc1)CC(c1ccc(OC)cc1)N2 (stereo not given)	Sm TGR inh 25µM, AmpC detergent inconclusive
CCOC(CNC(=O)Cn1nc(Cc2ccncc2)c2ccccc2c1=O)OCC	AmpC detergent inconclusive
O=[As](O)(O)c1ccc(N=Nc2ccc(O)cc2)cc1	Sm TGR inh 50µM (no result: RE007 growth inh)
Cc1cc(SCc2ccccc2F)nc(=O)[nH]1	none
COCC(=O)Nc1nc2n(n1)C(c1ccccc1Cl)CC(c1ccc(OC)cc1)N2 (stereo not given)	Sm TGR inh 40µM
OCc1cc([C@@H](O)CNCCCCCCOCCCCc2ccccc2)ccc1O	none (no result: Sm TGR inh, RE007 growth inh, AmpC inh no detg, AmpC detergent)
COc1ccc2c3n(nc2c1)CCN=C3c1ccc(C)cc1	AmpC detergent inconclusive (no result: FBPA Giardia inh)
CC(C)NS(=O)(=O)c1cc(F)ccc1CN1C(=O)c2cccnc2C1=O	none
COc1ccc(/C=C2\SC(=S)N(CCCC(=O)NNC(=O)c3ccccc3O)C2=O)cc1	none
Cc1ccc(Cl)cc1N(C)C(=O)c1cn(C2CCCCC2)c(=O)c2c1c1ccccc1n2C	none (no result: RE007 growth inh, FBPA Giardia inh, AmpC inh no detg)
O=[N+]([O-])c1cc(C=Nc2cccc3c(O)cccc23)ccc1Cl	Sm TGR inh 39.8µM (no result: RE007 growth inh)
O=C(N/N=C/c1ccc(-c2ccc(S(=O)(=O)Nc3ncccn3)cc2)o1)c1cc2ccccc2cc1O	AmpC inh no detg 20µM
Cc1nc(N)sc1N=Nc1ccccc1C(F)(F)F	none
Cc1ccc(NC(=O)C2CCCN2C(=O)NC2CCCCC2)cc1F (stereo not given)	none
Cc1c(Nc2c3c(c(C#N)c4nc5ccccc5n24)CCC3)c(=O)n(-c2ccccc2)n1C	Sm TGR inh 31.6µM (no result: RE007 growth inh)
C/[N+]([O-])=C/c1c(OCc2ccc(Cl)cc2Cl)ccc2ccccc12	none
O=C(CN1CCOCC1)c1ccc(Br)cc1	Sm TGR inh 35µM
c1ccc(SSc2ccccn2)nc1	RE007 growth inh 45µM (no result: Sm TGR inh, FBPA Giardia inh, AmpC inh no detg, AmpC detergent)
Cc1ccccc1NC(=S)NC(=O)c1cncc(Br)c1	Sm TGR inh 12.6µM
Cc1cc(N2CCN(c3ccccn3)CC2)n2c(nc3ccccc32)c1C#N	AmpC detergent inconclusive
Cc1ccc(S(=O)(=O)O/N=C2\CCCc3ccccc32)cc1	FBPA Giardia inh inconclusive
